This passage reports composite z-score, composite Z-score and z-score results from PubChem BioAssay.

One experiment has as its target Albumin (Bos taurus) (UniProt P02769). Briefly: compounds binding labelled BSA control protein – biochemical, small-molecule microarray, Alexa647 label, 635/667 nm fluorescence, artefact control for SMM control protein annotation, profiling panel (AID 1118).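 Also: score merges 667 nm emission intensity and signal-to-noise per printed compound spot.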 The following applies: BSA-A647 binding, fluorescence 635 nm, higher = more signal.
A short description of experiment [1]: probe aXIP binding to arrayed compounds – biochemical, NeuroSMM set, 635/667 nm fluorescence, primary screen (AID 1119).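 Also: probe is the protein aXip251-270 applied at 1 µg/mL to compound-printed slides; binding of probe to printed compounds measured as 667 nm fluorescence plus signal to noise.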 The following applies: small-molecule microarray, higher = more signal, called active from +8 up or from −8 down.
Experiment [2] in a line: probe aNOTCH3 binding on compound microarray – biochemical, small-molecule microarray, 635/667 nm fluorescence, primary screen (AID 1120).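 Also: probe is a biotin-tagged antibody raised against NOTCH3 rather than NOTCH3 protein; score merges spot fluorescence near 667 nm with spot signal to noise.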 The following applies: higher = more signal.
The nature of experiment [3]: probe aNOTCH2 binding on compound microarray – biochemical, small-molecule microarray, 635/667 nm fluorescence, primary screen (AID 1121).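 Also: score merges feature fluorescence read at 667 nm with its signal to noise.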 The note with it: higher = more signal.
Experiment [4] deals with Carbonic anhydrase 2 (Homo sapiens) (UniProt P00918). As to the kind of experiment: compounds binding carbonic anhydrase 2 – biochemical, small-molecule microarray, Alexa647-labelled CAII, profiling panel (AID 1122). The note with it: CAII-A647 binding fluorescence, higher = more signal.
A short description of experiment [5]: COS7 lysate on small-molecule microarray, probe aHis, 635 nm (AID 1123).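 Also: z-score combines 667nm fluorescence intensity with signal-to-noise per printed compound spot.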 The following applies: COS7 cell lysate, fluorescence, higher = more signal.
The nature of experiment [6]: probe aLAP1 signal on lysate-treated microarray – cell lysate, small-molecule microarray, COS7 lysate, primary screen (AID 1124).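 Also: lysate comes from COS7 cells expressing LAP1 and is applied at 0.3 µg/mL; score merges spot fluorescence near 667 nm with signal-to-noise over triplicate slides.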 The note with it: probe aLAP1, fluorescence, higher = more signal.
The next experiment concerns Sam68 (KHDRBS1). Briefly: compounds binding KHDRBS1 protein – biochemical, small-molecule microarray, 635 nm fluorescence, primary screen (AID 1125).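 Also: score merges 667 nm channel intensity with signal to noise over triplicate slides.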 The note with it: higher = more signal.
Experiment [7] relates to Chordin-like protein 2 (CHRDL2). As to the kind of experiment: compounds binding chordin-like 2 – biochemical, small-molecule microarray, 635 nm fluorescence, primary screen (AID 1126).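 Also: printed compound slides probed with Chrdl2 protein at 4 µg/mL for 1 h at 4 C; score merges 667 nm emission intensity with signal to noise over three replicate slides.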 The following applies: fluorescence 635 nm, higher = more signal.
The target of experiment [8] is Concanavalin-A (Canavalia ensiformis) (UniProt P02866). Briefly: compounds binding concanavalin A lectin – biochemical, small-molecule microarray, Alexa647 label, 635 nm, artefact control for SMM control protein annotation, primary screen (AID 1127).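 Also: z combines 667 nm emission intensity with signal-to-noise across three replicate slides.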 The following applies: ConA-A647 binding fluorescence, higher = more signal.
Sequence of Concanavalin-A (Canavalia ensiformis) (P02866 whole entry, looked up): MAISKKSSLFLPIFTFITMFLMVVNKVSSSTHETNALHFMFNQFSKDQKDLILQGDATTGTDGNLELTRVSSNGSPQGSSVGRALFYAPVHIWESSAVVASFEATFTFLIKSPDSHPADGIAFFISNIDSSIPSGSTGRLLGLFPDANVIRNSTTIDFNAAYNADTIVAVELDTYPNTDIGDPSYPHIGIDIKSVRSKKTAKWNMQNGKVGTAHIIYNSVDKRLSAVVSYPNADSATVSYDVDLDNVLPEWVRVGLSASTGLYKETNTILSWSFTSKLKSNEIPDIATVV
A short description of experiment [9]: compounds binding Alexa647 anti-His antibody – biochemical, small-molecule microarray, 635 nm fluorescence, artefact control for SMM control protein annotation, primary screen (AID 1128).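 Also: score merges feature fluorescence with signal-to-noise for each printed compound spot.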 The following applies: higher = more signal.
The subject of experiment [10] is Human papillomavirus type 1a E7 protein (residues 1-88). Briefly: HPV1a E7 small-molecule binders, primary screen, biochemical, small-molecule microarray, residues 1-88, 635 nm (AID 1129). The following applies: small-molecule microarray binding, fluorescence 635 nm; higher = more signal.
In experiment [11] the target is Focal adhesion kinase 1 (Homo sapiens) (UniProt Q05397). Briefly: PTK2 protein binding on printed compound slides – biochemical, small-molecule microarray, 635/667 nm fluorescence, BSA, DTT, primary screen (AID 1130).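 Also: composite of spot emission at 667 nm and signal to noise over triplicate slides.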 The note with it: 635 nm fluorescence, higher = more signal.
Sequence of Focal adhesion kinase 1 (Homo sapiens) (Q05397 whole entry, looked up): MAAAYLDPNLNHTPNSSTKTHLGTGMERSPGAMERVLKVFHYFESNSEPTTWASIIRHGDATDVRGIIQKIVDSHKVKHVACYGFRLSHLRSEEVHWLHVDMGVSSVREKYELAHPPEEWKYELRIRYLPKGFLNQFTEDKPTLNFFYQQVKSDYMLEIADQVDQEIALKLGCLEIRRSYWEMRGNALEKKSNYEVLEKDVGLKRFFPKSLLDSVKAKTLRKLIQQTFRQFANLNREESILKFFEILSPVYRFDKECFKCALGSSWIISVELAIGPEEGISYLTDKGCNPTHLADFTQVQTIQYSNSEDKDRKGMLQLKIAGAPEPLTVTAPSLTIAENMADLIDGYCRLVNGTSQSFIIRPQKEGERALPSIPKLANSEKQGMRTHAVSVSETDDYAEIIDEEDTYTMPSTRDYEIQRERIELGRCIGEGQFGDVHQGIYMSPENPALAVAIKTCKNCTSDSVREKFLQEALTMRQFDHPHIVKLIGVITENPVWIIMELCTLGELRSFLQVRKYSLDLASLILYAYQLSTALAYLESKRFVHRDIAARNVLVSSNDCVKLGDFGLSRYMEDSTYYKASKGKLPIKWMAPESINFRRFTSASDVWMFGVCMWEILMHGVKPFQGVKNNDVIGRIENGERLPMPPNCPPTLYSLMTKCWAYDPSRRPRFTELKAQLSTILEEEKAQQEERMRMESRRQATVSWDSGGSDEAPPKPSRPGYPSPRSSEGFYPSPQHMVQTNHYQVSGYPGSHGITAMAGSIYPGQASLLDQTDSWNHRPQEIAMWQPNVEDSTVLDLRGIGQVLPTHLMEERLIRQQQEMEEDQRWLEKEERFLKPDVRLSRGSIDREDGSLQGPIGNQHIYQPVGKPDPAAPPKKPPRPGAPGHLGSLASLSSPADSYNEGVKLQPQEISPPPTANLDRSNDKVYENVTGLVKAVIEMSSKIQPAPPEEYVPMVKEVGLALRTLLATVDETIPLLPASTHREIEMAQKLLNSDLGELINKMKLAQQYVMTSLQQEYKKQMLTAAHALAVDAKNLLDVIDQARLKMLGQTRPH
In experiment [12] the test system is Fibrinogen (Alexa647-labelled). Briefly: Alexa647-fibrinogen binding to printed small molecules – biochemical, small-molecule microarray, 635/667 nm fluorescence, artefact control for SMM control-protein annotation, profiling panel (AID 1131).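 Also: z-score merges 667 nm fluorescence with per-spot signal-to-noise over triplicate slides.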 The note with it: fibrinogen-A647 binding fluorescence, higher = more signal.
Experiment [13] deals with Follistatin (Homo sapiens) (UniProt P19883). Briefly: FST protein binding to printed compounds – biochemical, small-molecule microarray, 635/667 nm fluorescence, primary screen (AID 1132). The note with it: 635 nm fluorescence, higher = more signal.
Sequence of Follistatin (Homo sapiens) (P19883 whole entry, looked up): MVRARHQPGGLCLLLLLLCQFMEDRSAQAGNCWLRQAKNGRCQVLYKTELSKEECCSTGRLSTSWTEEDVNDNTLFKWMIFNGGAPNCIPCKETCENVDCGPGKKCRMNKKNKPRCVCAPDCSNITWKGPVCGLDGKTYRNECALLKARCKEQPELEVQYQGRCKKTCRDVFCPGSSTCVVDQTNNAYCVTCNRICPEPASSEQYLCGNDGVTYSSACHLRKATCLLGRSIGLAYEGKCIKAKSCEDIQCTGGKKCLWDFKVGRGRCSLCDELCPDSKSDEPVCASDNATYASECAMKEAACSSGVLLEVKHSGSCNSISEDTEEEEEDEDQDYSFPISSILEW
The target in experiment [14] is Fibroblast growth factor 2 (Homo sapiens) (UniProt P09038). As to the kind of experiment: basic fibroblast growth factor binding to printed compounds – biochemical, small-molecule microarray, 635/667 nm fluorescence, primary screen (AID 1133). The note with it: FGF2, fluorescence 635/667, higher = more signal.
Sequence of Fibroblast growth factor 2 (Homo sapiens) (P09038 whole entry, looked up): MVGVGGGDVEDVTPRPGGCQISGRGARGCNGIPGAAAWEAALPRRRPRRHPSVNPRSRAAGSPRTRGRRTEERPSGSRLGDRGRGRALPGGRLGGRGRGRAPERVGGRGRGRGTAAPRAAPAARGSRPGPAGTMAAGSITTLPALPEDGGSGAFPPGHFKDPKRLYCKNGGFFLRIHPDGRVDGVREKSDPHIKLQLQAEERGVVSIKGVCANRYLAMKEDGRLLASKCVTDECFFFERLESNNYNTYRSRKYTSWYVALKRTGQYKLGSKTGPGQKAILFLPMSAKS
Experiment [15] is described as follows: JC-1 mitochondrial potential readout, lung cancer cells – cell-based, A549, JC-1 fluorescence, basal, 24 h, 100 nL, profiling panel (AID 1138).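 Also: A549 lung adenocarcinoma cells under basal conditions with no added stimulus; test concentration not given here.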 The following applies: higher = more signal.
The subject of another experiment is Lefty1. Briefly: Lefty1 protein binding to printed compounds – biochemical, small-molecule microarray, 635/667 nm fluorescence, primary screen (AID 1139). The following applies: fluorescence 635/667, higher = more signal.
Experiment [16] deals with wheat germ agglutinin (Triticum aestivum), Alexa647-labelled. As to the kind of experiment: Alexa647-WGA lectin binding to printed small molecules – biochemical, small-molecule microarray, 635/667 nm fluorescence, artefact control for SMM control-protein annotation, profiling panel (AID 1140).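 Also: score merges 667 nm feature emission with signal to noise over triplicate slides.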 The note with it: WGA-A647 binding, 635 nm fluorescence, higher = more signal.
The target in experiment [17] is Luciferin 4-monooxygenase (Photinus pyralis) (UniProt P08659). As to the kind of experiment: inhibition of purified Photinus pyralis luciferase – biochemical, luminescence, purified enzyme, 2006 set, primary screen (AID 1141).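 Also: cell-free assay with purified firefly luciferase at 100 ng per well in PBS; test concentration not given here.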 The note with it: purified firefly luciferase, SteadyGlo luminescence, 30 min; higher = more signal, called active from +8 up or from −8 down.
Sequence of Luciferin 4-monooxygenase (Photinus pyralis) (P08659 whole entry, looked up): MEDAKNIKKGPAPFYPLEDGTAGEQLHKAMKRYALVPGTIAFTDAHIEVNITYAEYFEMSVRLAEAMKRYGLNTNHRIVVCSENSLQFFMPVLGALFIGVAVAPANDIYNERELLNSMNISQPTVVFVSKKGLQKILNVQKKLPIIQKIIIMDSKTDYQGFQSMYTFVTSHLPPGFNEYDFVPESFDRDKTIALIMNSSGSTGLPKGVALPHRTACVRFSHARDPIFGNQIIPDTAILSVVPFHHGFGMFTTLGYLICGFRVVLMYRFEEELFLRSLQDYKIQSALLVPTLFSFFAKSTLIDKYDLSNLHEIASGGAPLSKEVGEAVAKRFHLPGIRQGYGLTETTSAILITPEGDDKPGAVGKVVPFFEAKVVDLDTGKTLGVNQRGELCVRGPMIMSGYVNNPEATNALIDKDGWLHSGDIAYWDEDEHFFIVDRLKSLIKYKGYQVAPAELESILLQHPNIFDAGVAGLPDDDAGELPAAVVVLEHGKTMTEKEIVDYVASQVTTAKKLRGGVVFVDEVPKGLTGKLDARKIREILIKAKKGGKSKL

Activity calls are given as the source filed them.

Sequence of Albumin (Bos taurus) (P02769 whole entry, looked up): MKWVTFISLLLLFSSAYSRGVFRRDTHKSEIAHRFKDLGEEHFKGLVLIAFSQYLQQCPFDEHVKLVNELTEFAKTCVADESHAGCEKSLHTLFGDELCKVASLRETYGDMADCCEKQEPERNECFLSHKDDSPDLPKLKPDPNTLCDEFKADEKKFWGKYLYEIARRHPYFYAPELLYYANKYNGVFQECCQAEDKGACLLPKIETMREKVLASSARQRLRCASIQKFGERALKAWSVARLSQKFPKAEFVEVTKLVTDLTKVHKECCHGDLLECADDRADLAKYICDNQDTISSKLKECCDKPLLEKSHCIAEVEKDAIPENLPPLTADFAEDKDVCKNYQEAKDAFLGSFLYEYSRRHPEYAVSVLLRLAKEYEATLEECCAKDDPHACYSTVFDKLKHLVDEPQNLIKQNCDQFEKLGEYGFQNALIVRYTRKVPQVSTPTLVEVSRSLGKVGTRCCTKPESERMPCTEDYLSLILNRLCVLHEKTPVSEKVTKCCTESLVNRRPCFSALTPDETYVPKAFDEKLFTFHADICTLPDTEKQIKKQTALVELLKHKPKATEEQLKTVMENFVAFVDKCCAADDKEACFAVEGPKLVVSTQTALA

As to `COc1ccc(C#Cc2ccc3c(c2)[C@]2(C(=O)N3)[C@H](C(=O)Nc3nc4ccccc4s3)[C@H]3C(=O)O[C@H](c4ccccc4)[C@H](c4ccccc4)N3[C@@H]2c2ccccc2OCCO)cc1`, the composite z-score with Albumin (Bos taurus) was 0.656; in experiment [2], 0.0942; in experiment [3], -0.149; in experiment [4], 0.564; in experiment [5], 1.46; in experiment [6], 0.476. Besides, the composite z-score in the experiment with Sam68 (KHDRBS1) was 1.25; in experiment [7], -0.0198; in [8] it was 1.13; in experiment [9], 0.395; in [10] it was 1.1; in [11] it was 0.446. The composite z-score in [12] was found to be 0.969; in experiment [13], 1.16; in experiment [14], 0.0821; in the experiment on Lefty1 it was 0.262; in [16], 0.371. In experiment [1], the composite Z-score was 0.0221 (inactive). Further, the z-score in [15] is -1.98; in experiment [17], -0.364 (inactive).
As to `COC(=O)[C@@]1(Cc2ccc(F)cc2)[C@H]2c3cc(C(=O)N4CCCC4)n(C)c3C[C@H]2CN1C(=O)c1ccccc1`, the composite z-score came to 0.942 with Albumin (Bos taurus); 0.49 in [2]; 0.295 in experiment [3]; 0.76 in [4]; 3.32 in [5]; 1.01 in experiment [6]. Further, the composite z-score in the experiment on Sam68 (KHDRBS1) is 1.31; in experiment [7], -1.04; in [8], 0.683; in experiment [9] it was 2.46; in experiment [10] it was 1.23; in [11], 0.746. Also, the composite z-score in experiment [12] was 0.422; in experiment [13], 0.253; in experiment [14], -0.325; in the experiment with Lefty1, -0.983; in experiment [16], 0.0993. Besides, the composite Z-score in [1] is 0.929 (inactive). In addition, the z-score was 0.312 in experiment [15] and 0.745 (inactive) in experiment [17].
For `CN(C)CCCCCCNC(=O)[C@@H]1C[C@@H]2C(=O)N[C@@H](CCCCN)C(=O)N2[C@@H]1c1ccc(O)cc1`, the composite z-score with Albumin (Bos taurus) came out at 0.73; in experiment [2], 2.14; in experiment [3] it was 0.999; in experiment [4], 0.74; in experiment [5] it was 3.41; in experiment [6], 0.611. The composite z-score in the experiment with Sam68 (KHDRBS1) worked out at 1.32; in experiment [7], 1.36; in [8], 1.24; in [9] it was 2.6; in [10], 1.33; in [11], 3.73. Moreover, the composite z-score in experiment [12] is 0.957; in experiment [13], 1.54; in experiment [14], 1.6; in the experiment on Lefty1, 1.66; in experiment [16], 1.73. In addition, in experiment [1], the composite Z-score is 3.97 (inactive). Moreover, the z-score in experiment [15] is -0.742; in experiment [17], 0.307 (inactive).
Regarding `C=C(COC)C(=O)CC[C@H](OC(C)=O)c1ccc(OCCO)cc1`, the composite z-score in the experiment with Albumin (Bos taurus) is -0.0592; in experiment [2], -0.0362; in [3] it was -0.0971; in experiment [4] it was 0.549; in experiment [5], 0.523; in experiment [6] it was 2.46. Besides, the composite z-score in the experiment with Sam68 (KHDRBS1) is 0.666; in experiment [7] it was 0.569; in experiment [8], 0.488; in [9] it was 0.943; in experiment [10], 0.0389; in experiment [11], -0.267. For the same compound, the composite z-score in experiment [12] is -0.0148; in experiment [13], 1.51; in experiment [14] it was 1.43; in the experiment with Lefty1, 1.46; in experiment [16] it was 0.777. For the same compound, the composite Z-score in [1] was -0.308 (inactive). Moreover, the z-score in experiment [15] is -0.686; in [17] it was -0.574 (inactive).
In the case of `O=C1C[C@@](C(=O)NCc2ccccc2)(c2ccc([N+](=O)[O-])cc2)[C@@H](c2ccc(CO)cc2I)N1CC12CC3CC(CC(C3)C1)C2`, the composite z-score with Albumin (Bos taurus) was 0.59; in experiment [2], -0.223; in experiment [3], -0.14; in experiment [4], 0.721; in experiment [5], 2.25; in experiment [6], 0.0884. The composite z-score with Sam68 (KHDRBS1) is 1.21; in [7], 0.542; in experiment [8], 0.999; in experiment [9] it was 0.579; in experiment [10], 0.976; in experiment [11], 0.121. Moreover, the composite z-score in [12] was 0.846; in experiment [13] it was 1.41; in experiment [14], 1.54; in the experiment on Lefty1, 1.52; in experiment [16], 1.07. The composite Z-score in experiment [1] is -0.0102 (inactive). Also, the results for the z-score in [15] and in experiment [17] were -1.36 and 1.34 (inactive), respectively.
Take `CC(C)C(CO)N1C(=O)[C@@H]2[C@H]3C(=O)OCC=C[C@H]3OC23C=CCN(C(C)(C)C)C(=O)[C@@H]13` (stereo not given in full): the composite z-score is -0.0498 in the experiment with Albumin (Bos taurus); -0.252 in experiment [2]; -0.168 in [3]; 0.409 in experiment [4]; -0.843 in [5]; -0.495 in experiment [6]. Also, the composite z-score in the experiment with Sam68 (KHDRBS1) was -1.41; in experiment [7], -0.109; in [8], 0.0282; in experiment [9] it was -0.54; in experiment [10] it was -1.09; in experiment [11] it was -0.513. For the same compound, the composite z-score in [12] is -0.0751; in experiment [13] it was 0.277; in experiment [14], -0.405; in the experiment on Lefty1 it was 0.503; in experiment [16], -0.0676. In addition, the composite Z-score in experiment [1] is -0.343 (inactive). In addition, the figures for the z-score in [15] and in [17] were -1.76 and -0.159 (inactive), respectively.
